# In publication PMC7862700, “An all-to-all approach to the identification of sequence-specific readers for epigenetic DNA modifications on cytosine”:
# Experiments:
# Assay in all cases: DAPPL (digital affinity profiling via proximity ligation, sequencing); 10 mM Tris-HCl pH 7.5, 50 mM NaCl, 1 mM DTT, 4% glycerol, room temperature, 30 min; GST-TFs on glutathione beads, 16-mer random dsDNA library, 0.1% formaldehyde crosslink after washing; high values mean tight binding
# Conditions in all cases: protein: recombinant; tags: N-terminal GST; dsDNA, one strand shown
# FLI1 = biological target: T1, FLI1 (Homo sapiens, UniProt Q01543 1-452)
# T1 sequence: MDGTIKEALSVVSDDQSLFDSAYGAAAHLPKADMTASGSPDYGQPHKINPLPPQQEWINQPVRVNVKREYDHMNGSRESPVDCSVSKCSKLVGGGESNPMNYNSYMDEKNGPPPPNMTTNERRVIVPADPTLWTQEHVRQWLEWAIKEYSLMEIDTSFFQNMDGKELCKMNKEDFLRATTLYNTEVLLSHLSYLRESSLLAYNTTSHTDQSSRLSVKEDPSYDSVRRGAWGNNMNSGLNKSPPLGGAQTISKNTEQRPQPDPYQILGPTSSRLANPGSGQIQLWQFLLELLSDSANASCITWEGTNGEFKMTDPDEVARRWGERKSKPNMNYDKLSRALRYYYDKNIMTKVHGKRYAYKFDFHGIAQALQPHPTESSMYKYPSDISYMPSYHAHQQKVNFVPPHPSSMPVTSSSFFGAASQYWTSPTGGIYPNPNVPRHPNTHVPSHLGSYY
# Outline: (§1)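 In yeast, human transcription factors were expressed with a GST fusion, then pulled down on glutathione beads and given DNA barcodes. Pooled with a tag-only sample, they were exposed to 200 nmole of a 16-mer random double-stranded DNA library (Tris/NaCl/DTT/glycerol buffer, room temperature, 30 min), washed, crosslinked with 0.1% formaldehyde, proximity-ligated using BsaI/T4 ligase for 1 h at 37 °C, PCR-amplified and read on an Illumina NextSeq500. Each hexamer's frequency of reads for a factor, divided by the matching frequency for the tag-only sample, gives the binding signal.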
# ELK1 = biological target: T2, ELK1 (Homo sapiens, UniProt P19419 1-428)
# T2 sequence: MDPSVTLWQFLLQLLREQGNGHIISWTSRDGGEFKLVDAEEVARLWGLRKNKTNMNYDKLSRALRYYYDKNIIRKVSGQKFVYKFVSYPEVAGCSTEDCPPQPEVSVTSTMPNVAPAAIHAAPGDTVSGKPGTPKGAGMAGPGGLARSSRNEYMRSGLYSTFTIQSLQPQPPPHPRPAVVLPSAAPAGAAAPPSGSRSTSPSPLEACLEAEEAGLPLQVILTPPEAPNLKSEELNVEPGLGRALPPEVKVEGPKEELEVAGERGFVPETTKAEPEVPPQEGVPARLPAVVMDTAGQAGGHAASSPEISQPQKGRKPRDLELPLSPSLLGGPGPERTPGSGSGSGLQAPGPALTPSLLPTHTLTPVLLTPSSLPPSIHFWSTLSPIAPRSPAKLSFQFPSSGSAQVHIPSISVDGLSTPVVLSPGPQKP
# Outline: as §1
# GABPA = biological target: T3, GABPA (Homo sapiens, UniProt Q06546 1-454)
# T3 sequence: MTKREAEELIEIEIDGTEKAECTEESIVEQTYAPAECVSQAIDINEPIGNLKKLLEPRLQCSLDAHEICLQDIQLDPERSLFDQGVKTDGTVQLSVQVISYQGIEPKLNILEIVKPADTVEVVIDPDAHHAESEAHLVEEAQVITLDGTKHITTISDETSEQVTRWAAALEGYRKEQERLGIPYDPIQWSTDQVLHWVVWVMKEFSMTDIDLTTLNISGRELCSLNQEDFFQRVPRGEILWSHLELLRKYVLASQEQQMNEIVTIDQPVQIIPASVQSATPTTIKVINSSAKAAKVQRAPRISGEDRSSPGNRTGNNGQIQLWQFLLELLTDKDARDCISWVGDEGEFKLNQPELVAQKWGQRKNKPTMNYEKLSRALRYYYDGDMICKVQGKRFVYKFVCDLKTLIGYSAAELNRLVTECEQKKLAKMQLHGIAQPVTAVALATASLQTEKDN
# Outline: as §1
# ERG = biological target: T4, ERG (Homo sapiens, UniProt P11308 1-479)
# T4 sequence: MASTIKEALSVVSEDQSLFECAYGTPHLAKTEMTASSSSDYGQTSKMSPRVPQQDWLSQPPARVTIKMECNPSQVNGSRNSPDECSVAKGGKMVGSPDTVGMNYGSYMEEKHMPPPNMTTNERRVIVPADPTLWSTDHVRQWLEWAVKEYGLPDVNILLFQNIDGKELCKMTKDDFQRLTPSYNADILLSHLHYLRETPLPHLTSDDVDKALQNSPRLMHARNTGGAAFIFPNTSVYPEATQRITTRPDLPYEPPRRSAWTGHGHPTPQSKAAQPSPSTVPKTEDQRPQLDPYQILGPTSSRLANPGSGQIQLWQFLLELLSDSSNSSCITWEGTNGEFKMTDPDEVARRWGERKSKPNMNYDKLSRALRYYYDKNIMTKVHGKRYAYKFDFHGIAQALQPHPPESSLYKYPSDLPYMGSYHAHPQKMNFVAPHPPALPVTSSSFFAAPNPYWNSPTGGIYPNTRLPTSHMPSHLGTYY
# Outline: as §1
# ELF1 = ELF1 (Homo sapiens, UniProt P32519 1-619)
# Outline: as §1
# EHF = biological target: T5, EHF (Homo sapiens, UniProt Q9NZC4 1-300)
# T5 sequence: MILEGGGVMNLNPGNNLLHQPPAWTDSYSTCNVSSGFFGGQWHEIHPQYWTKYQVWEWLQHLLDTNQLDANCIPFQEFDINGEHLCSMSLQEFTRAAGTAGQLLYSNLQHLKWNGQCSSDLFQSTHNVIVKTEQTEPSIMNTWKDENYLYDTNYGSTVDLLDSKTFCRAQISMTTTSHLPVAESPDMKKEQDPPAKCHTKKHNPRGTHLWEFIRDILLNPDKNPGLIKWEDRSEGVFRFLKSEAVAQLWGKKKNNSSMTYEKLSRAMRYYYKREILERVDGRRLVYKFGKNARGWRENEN
# Outline: as §1
# SPI1 = SPI1 (Homo sapiens, UniProt P17947 1-270)
# Outline: as §1
# SPIB = SPIB (Homo sapiens, UniProt Q01892 1-262)
# Outline: as §1
# ELK3 = biological target: T6, ELK3 (Homo sapiens, UniProt P41970 1-407)
# T6 sequence: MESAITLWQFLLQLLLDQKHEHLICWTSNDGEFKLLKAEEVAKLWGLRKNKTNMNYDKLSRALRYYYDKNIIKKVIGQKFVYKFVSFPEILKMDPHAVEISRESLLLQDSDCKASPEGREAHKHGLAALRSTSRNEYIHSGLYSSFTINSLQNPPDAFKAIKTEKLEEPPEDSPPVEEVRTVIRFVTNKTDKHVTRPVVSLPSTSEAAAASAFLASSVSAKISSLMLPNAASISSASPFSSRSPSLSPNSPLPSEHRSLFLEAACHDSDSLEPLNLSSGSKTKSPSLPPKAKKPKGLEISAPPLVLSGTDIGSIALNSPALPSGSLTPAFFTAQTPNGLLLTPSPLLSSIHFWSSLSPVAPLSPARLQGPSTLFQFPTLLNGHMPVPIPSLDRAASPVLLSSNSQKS
# Outline: as §1
# Chain of SPIB (Q01892 whole entry): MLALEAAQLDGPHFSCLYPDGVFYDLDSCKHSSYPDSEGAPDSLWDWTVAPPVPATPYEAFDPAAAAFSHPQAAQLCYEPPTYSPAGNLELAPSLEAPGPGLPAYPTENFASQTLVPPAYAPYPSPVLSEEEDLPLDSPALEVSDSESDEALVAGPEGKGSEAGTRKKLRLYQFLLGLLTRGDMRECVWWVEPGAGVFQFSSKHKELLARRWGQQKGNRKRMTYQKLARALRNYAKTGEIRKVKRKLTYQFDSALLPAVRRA
# Chain of ELF1 (P32519 whole entry): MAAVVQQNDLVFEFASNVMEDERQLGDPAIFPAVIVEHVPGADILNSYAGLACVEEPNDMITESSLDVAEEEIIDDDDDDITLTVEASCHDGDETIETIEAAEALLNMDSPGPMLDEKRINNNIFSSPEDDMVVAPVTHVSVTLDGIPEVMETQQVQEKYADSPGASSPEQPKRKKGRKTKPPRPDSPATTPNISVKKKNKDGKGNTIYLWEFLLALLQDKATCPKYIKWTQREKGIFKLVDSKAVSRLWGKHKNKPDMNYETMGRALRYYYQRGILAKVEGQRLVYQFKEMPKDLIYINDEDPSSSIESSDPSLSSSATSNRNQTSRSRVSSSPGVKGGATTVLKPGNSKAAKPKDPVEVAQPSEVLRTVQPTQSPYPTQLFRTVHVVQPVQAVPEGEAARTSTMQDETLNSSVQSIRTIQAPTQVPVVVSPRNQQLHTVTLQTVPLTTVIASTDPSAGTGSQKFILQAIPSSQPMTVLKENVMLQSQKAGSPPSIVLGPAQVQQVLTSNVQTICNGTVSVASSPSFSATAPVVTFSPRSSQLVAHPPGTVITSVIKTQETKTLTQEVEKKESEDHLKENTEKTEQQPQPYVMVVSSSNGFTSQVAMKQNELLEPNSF
sequence,measurement,setting,value
AAATCA,binding signal,FLI1,"1.12 fold enrichment (6-mer frequency, TF over GST control)"
same,binding signal,ELK1,"1.19 fold enrichment (6-mer frequency, TF over GST control)"
same,binding signal,GABPA,"1.19 fold enrichment (6-mer frequency, TF over GST control)"
same,binding signal,ERG,"1.18 fold enrichment (6-mer frequency, TF over GST control)"
same,binding signal,ELF1,"1.21 fold enrichment (6-mer frequency, TF over GST control)"
same,binding signal,EHF,"1.25 fold enrichment (6-mer frequency, TF over GST control)"
same,binding signal,SPI1,"1.26 fold enrichment (6-mer frequency, TF over GST control)"
same,binding signal,SPIB,"1.2 fold enrichment (6-mer frequency, TF over GST control)"
same,binding signal,ELK3,"1.18 fold enrichment (6-mer frequency, TF over GST control)"
